Measured values from PubChem BioAssay (NCI).
Where “and” joins values, the source holds several entries; their conditions need not be identical. Equal entries are not always repeated. The panel holds about 79,000 compounds, 15% with a hit somewhere; the sample as a whole holds those more often. More than one record can exist for a structure, and the calls need not agree. Calls of active or inactive are those of the source. No stated cut-off is given here; in the data, active means growth inhibition above about 70%; inactive means the rest.

Assays:
[1] = NCI Yeast Anticancer Drug Screen. Data for the rad50 strain (AID 155);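 further: 0% = growth of vehicle-only cultures of the same strain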; conditions: S. cerevisiae rad50 strain growth inhibition, stronger effect = higher value
How it was run: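 Readout: growth inhibition relative to vehicle-treated cultures. Compound exposure was carried out in a genetically defined yeast strain deficient in DNA damage repair.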

[2] = NCI Yeast Anticancer Drug Screen. Data for the mec2-1 strain (AID 157); conditions: S. cerevisiae mec2-1 strain, stronger effect = higher value
How it was run: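 Vehicle-treated cultures served as reference for growth inhibition of compound-exposed mec2-1 yeast.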

[3] = NCI Yeast Anticancer Drug Screen. Data for the sgs1 mgt1 strain (AID 161);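 further: 0% = growth of cultures given vehicle only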; conditions: S. cerevisiae sgs1 mgt1 strain, stronger effect = higher value
How it was run: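 Test agents were incubated with a DNA-repair-mutant yeast strain. Growth was then read and compared against vehicle-treated controls.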

[4] = NCI Yeast Anticancer Drug Screen. Data for the cln2 rad14 strain (AID 165);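 further: 0% = growth equal to vehicle treated cultures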; conditions: S. cerevisiae cln2 rad14 strain, stronger effect = higher value
How it was run: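 Each compound was tested on cln2 rad14 yeast. Inhibition of growth was calculated against vehicle-exposed controls.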

[5] = NCI Yeast Anticancer Drug Screen. Data for the bub3 strain (AID 167); conditions: S. cerevisiae bub3 mutant strain, stronger effect = higher value
How it was run: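 Readout: yeast growth inhibition, expressed relative to vehicle-only wells. The test organism is a mutant strain from a panel with lesions in DNA repair or checkpoint genes.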

[6] = NCI Yeast Anticancer Drug Screen. Data for the mlh1 rad18 strain (AID 175); conditions: S. cerevisiae mlh1 rad18 strain growth inhibition, stronger effect = higher value
How it was run: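 Vehicle-treated cultures served as the reference for growth inhibition in a yeast strain carrying DNA damage repair alterations exposed to each compound.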

[7] = NCI Yeast Anticancer Drug Screen. Data for the wt1 strain (AID 149);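 further: 0% = growth of vehicle-treated wt1 cultures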; conditions: S. cerevisiae wt1 strain (SPY 50644) growth inhibition, stronger effect = higher value
How it was run: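 Growth inhibition read against vehicle controls after compound exposure of the wt1 yeast strain.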

[8] = NCI Yeast Anticancer Drug Screen. Data for the mgt1 strain (AID 153); conditions: S. cerevisiae mgt1 mutant growth inhibition, stronger effect = higher value
How it was run: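 mgt1 strain exposed; growth vs vehicle control recorded as inhibition.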

[9] = NCI Yeast Anticancer Drug Screen. Data for the rad14 strain (AID 159);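 further: 0% = growth of vehicle-treated control cultures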; conditions: S. cerevisiae rad14 strain growth inhibition, stronger effect = higher value
How it was run: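 Growth inhibition vs vehicle controls; genetically altered yeast strain (DNA damage repair defect) treated with test compounds.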

[10] = NCI Yeast Anticancer Drug Screen. Data for the CLN2oe strain (AID 163);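 further: 0% = growth of vehicle-only control cultures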; conditions: S. cerevisiae CLN2oe strain, stronger effect = higher value
How it was run: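 Inhibition relative to vehicle-treated yeast is reported. Cells: strain with genetic alteration in cell-cycle control, grown with compound.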

[11] = NCI Yeast Anticancer Drug Screen. Data for the mlh1 strain (AID 171);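 further: 0% = growth of vehicle-treated control cultures of the same strain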; conditions: S. cerevisiae mlh1 strain growth inhibition, stronger effect = higher value
How it was run: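 Vehicle-normalised growth inhibition of a repair- or checkpoint-altered yeast strain following compound treatment.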

[12] = NCI Yeast Anticancer Drug Screen. Data for the sgs1 strain (AID 173);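 further: 0% = growth of vehicle-only control cultures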; conditions: S. cerevisiae sgs1 mutant, stronger effect = higher value
How it was run: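 Screen format: yeast with repair or checkpoint alterations, compound exposure, growth read relative to vehicle.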

[13] = NCI Yeast Anticancer Drug Screen. Data for the rad18 strain (AID 177); conditions: S. cerevisiae rad18 mutant growth inhibition, stronger effect = higher value
How it was run: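 Test articles were incubated with altered yeast defective in DNA damage repair. Results are given as inhibition of growth versus vehicle.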

[14] = at 5.0 µM (retest, dose inferred, filed as 0.5)
[15] = at 50.0 µM (retest, dose inferred, filed as 5.0)

SMILES: Nc1ccccc1SSc1ccccc1N
- growth inhibition [1, 14]: 27% (inactive) and 9% (inactive) and 56% (inactive)
- growth inhibition [1, 15]: 99% (active) and -9% (inactive)
- growth inhibition ([1]; at 50.0 µM): 99.4% (active) and 99% (active) and 99.3% (active)
- growth inhibition [2, 14]: 80% (active) and 18% (inactive) and 29% (inactive)
- growth inhibition [2, 15]: 99% (active) and 0% (inactive)
- growth inhibition ([2]; at 50.0 µM): 99.5% (active) and 99.1% (active)
- growth inhibition [3, 14]: 67% (inactive) and 13% (inactive) and 41% (inactive)
- growth inhibition [3, 15]: 99% (active) and 12% (inactive)
- growth inhibition ([3]; at 50.0 µM): 99.3% (active)
- growth inhibition [4, 14]: 17% (inactive) and 4% (inactive) and 13% (inactive)
- growth inhibition [4, 15]: 99% (active) and 5% (inactive)
- growth inhibition ([4]; at 50.0 µM): 99.2% (active) and 98.8% (active)
- growth inhibition [5, 14]: 87% (active) and 13% (inactive) and 89% (active)
- growth inhibition [5, 15]: 99% (active) and 28% (inactive)
- growth inhibition ([5]; at 50.0 µM): 98.3% (active) and 99.1% (active)
- growth inhibition [6, 14]: 80% (active) and 17% (inactive) and 46% (inactive)
- growth inhibition [6, 15]: 99% (active) and 7% (inactive)
- growth inhibition ([6]; at 50.0 µM): 99.3% (active) and 99% (active)

SMILES: CN(C)N=Nc1ccc(NC=O)cc1
- growth inhibition ([7]; at 1.2 µM): -2% (inactive)
- growth inhibition ([7]; at 3.7 µM): 1% (inactive)
- growth inhibition ([7]; at 11.0 µM): 9% (inactive)
- growth inhibition ([7]; at 33.0 µM): 92% (active)
- growth inhibition ([7]; at 100.0 µM): 99% (active)
- growth inhibition ([8]; at 1.2 µM): 20% (inactive)
- growth inhibition ([8]; at 3.7 µM): 27% (inactive)
- growth inhibition ([8]; at 11.0 µM): 23% (inactive)
- growth inhibition ([8]; at 33.0 µM): 88% (active)
- growth inhibition ([8]; at 100.0 µM): 99% (active)
- growth inhibition ([1]; at 1.2 µM): 5% (inactive)
- growth inhibition ([1]; at 3.7 µM): 4% (inactive)
- growth inhibition [1, 14]: 23% (inactive)
- growth inhibition ([1]; at 11.0 µM): 17% (inactive)
- growth inhibition ([1]; at 33.0 µM): 97% (active)
- growth inhibition [1, 15]: 67% (inactive)
- growth inhibition ([1]; at 50.0 µM): 89.7% (active)
- growth inhibition ([1]; at 100.0 µM): 99% (active)
- growth inhibition ([2]; at 1.2 µM): 0% (inactive)
- growth inhibition ([2]; at 3.7 µM): 13% (inactive)
- growth inhibition [2, 14]: 23% (inactive)
- growth inhibition ([2]; at 11.0 µM): 20% (inactive)
- growth inhibition ([2]; at 33.0 µM): 90% (active)
- growth inhibition [2, 15]: 47% (inactive)
- growth inhibition ([2]; at 50.0 µM): 91.8% (active)
- growth inhibition ([2]; at 100.0 µM): 99% (active)
- growth inhibition ([9]; at 1.2 µM): 6% (inactive)
- growth inhibition ([9]; at 3.7 µM): 3% (inactive)
- growth inhibition ([9]; at 11.0 µM): 9% (inactive)
- growth inhibition ([9]; at 33.0 µM): 77% (active)
- growth inhibition ([9]; at 100.0 µM): 98% (active)
- growth inhibition [3, 14]: -7% (inactive)
- growth inhibition [3, 15]: -44% (inactive)
- growth inhibition ([3]; at 50.0 µM): 66.2% (inactive)
- growth inhibition ([10]; at 1.2 µM): 31% (inactive)
- growth inhibition ([10]; at 3.7 µM): 27% (inactive)
- growth inhibition ([10]; at 11.0 µM): 49% (inactive)
- growth inhibition ([10]; at 33.0 µM): 98% (active)
- growth inhibition ([10]; at 100.0 µM): 99% (active)
- growth inhibition [4, 14]: -7% (inactive)
- growth inhibition [4, 15]: -19% (inactive)
- growth inhibition ([4]; at 50.0 µM): 85.2% (active)
- growth inhibition ([5]; at 1.2 µM): 15% (inactive)
- growth inhibition ([5]; at 3.7 µM): 18% (inactive)
- growth inhibition [5, 14]: -3% (inactive)
- growth inhibition ([5]; at 11.0 µM): 27% (inactive)
- growth inhibition ([5]; at 33.0 µM): 94% (active)
- growth inhibition [5, 15]: -22% (inactive)
- growth inhibition ([5]; at 50.0 µM): 78.7% (active)
- growth inhibition ([5]; at 100.0 µM): 99% (active)
- growth inhibition ([11]; at 1.2 µM): 2% (inactive)
- growth inhibition ([11]; at 3.7 µM): -7% (inactive)
- growth inhibition ([11]; at 11.0 µM): 6% (inactive)
- growth inhibition ([11]; at 33.0 µM): 91% (active)
- growth inhibition ([11]; at 100.0 µM): 99% (active)
- growth inhibition ([12]; at 1.2 µM): 2% (inactive)
- growth inhibition ([12]; at 3.7 µM): -5% (inactive)
- growth inhibition ([12]; at 11.0 µM): 8% (inactive)
- growth inhibition ([12]; at 33.0 µM): 93% (active)
- growth inhibition ([12]; at 100.0 µM): 99% (active)
- growth inhibition [6, 14]: 32% (inactive)
- growth inhibition [6, 15]: 65% (inactive)
- growth inhibition ([6]; at 50.0 µM): 87.4% (active)
- growth inhibition ([13]; at 1.2 µM): 19% (inactive)
- growth inhibition ([13]; at 3.7 µM): 24% (inactive)
- growth inhibition ([13]; at 11.0 µM): 35% (inactive)
- growth inhibition ([13]; at 33.0 µM): 98% (active)
- growth inhibition ([13]; at 100.0 µM): 99% (active)

SMILES: CC(=O)O/N=C/c1c2ccccc2cc2ccccc12
- growth inhibition ([7]; at 1.2 µM): -1% (inactive)
- growth inhibition ([7]; at 3.7 µM): 2% (inactive)
- growth inhibition ([7]; at 11.0 µM): 0% (inactive)
- growth inhibition ([7]; at 33.0 µM): 3% (inactive)
- growth inhibition ([7]; at 100.0 µM): 10% (inactive)
- growth inhibition ([8]; at 1.2 µM): -4% (inactive)
- growth inhibition ([8]; at 3.7 µM): -3% (inactive)
- growth inhibition ([8]; at 11.0 µM): -1% (inactive)
- growth inhibition ([8]; at 33.0 µM): 9% (inactive)
- growth inhibition ([8]; at 100.0 µM): 20% (inactive)
- growth inhibition ([1]; at 1.2 µM): 0% (inactive)
- growth inhibition ([1]; at 3.7 µM): 1% (inactive)
- growth inhibition [1, 14]: 55% (inactive)
- growth inhibition ([1]; at 11.0 µM): 5% (inactive)
- growth inhibition ([1]; at 33.0 µM): 20% (inactive)
- growth inhibition [1, 15]: 90% (active)
- growth inhibition ([1]; at 50.0 µM): 15.2% (inactive)
- growth inhibition ([1]; at 100.0 µM): 62% (inactive)
- growth inhibition ([2]; at 1.2 µM): -3% (inactive)
- growth inhibition ([2]; at 3.7 µM): 2% (inactive)
- growth inhibition [2, 14]: 4% (inactive)
- growth inhibition ([2]; at 11.0 µM): 7% (inactive)
- growth inhibition ([2]; at 33.0 µM): 20% (inactive)
- growth inhibition [2, 15]: 18% (inactive)
- growth inhibition ([2]; at 50.0 µM): 8.65% (inactive)
- growth inhibition ([2]; at 100.0 µM): 26% (inactive)
- growth inhibition ([9]; at 1.2 µM): -2% (inactive)
- growth inhibition ([9]; at 3.7 µM): 0% (inactive)
- growth inhibition ([9]; at 11.0 µM): 5% (inactive)
- growth inhibition ([9]; at 33.0 µM): 23% (inactive)
